Data published in PubChem BioAssay (NCATS).
Inconclusive results are not listed. Entries that show only a call come without a potency. Activity calls are given as the source filed them. Unless noted, the call rests on the fitted dose curve; in most records, active means well fitted curve in the direction sought with a large enough effect; inconclusive means small, poorly fitted or top-dose-only effect, or another doubt; inactive means no such curve, though single readings can be large; an effect the other way counts as inactive or inconclusive.

Assays:
[1] = AP1 Signaling Pathway (AID 357; active means well fitted curve in either direction with a large enough effect, not every such curve was filed as active;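 further: ME-180 reporter cells stimulated with EGF at its EC50 level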); conditions: ME-180 (cervical carcinoma) AP-1-bla reporter, EGF-induced, beta-lactamase ratio, 5 h; at 7.69 µM (top of the series) unless noted
How it was run: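 Cells are seeded overnight, exposed to compound titrations and an EC50 level of EGF for 5 hours at 37 °C, then loaded with CCF4 dye for 2.5 hours. Beta-lactamase activity under the AP-1 element is read as a blue/green ratio.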

[2] = Stat Signaling Pathway (AID 446; active means well fitted curve in either direction with a large enough effect, not every such curve was filed as active;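 further: ME-180 cervical cancer cells given 40 pM IL-6 alongside compound; SIE-controlled beta-lactamase reporter measured as 460/530 nm FRET emission ratio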)
How it was run: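 Normalization used AC90 stimulation (300 pM IL-6) and AC90 inhibition (125 nM pan-JAK inhibitor at 40 pM IL-6). The underlying signal is SIE-driven beta-lactamase in ME-180 cells after 5 h IL-6 exposure with compound.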

[3] = molecular target: Voltage-gated inwardly rectifying potassium channel KCNH2 (Homo sapiens) (UniProt Q12809); experiment: qHTS Assay for Small Molecule Inhibitors of the Human hERG Channel Activity (AID 588834);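 further: top concentration of the series differs between compounds; lower thallium flux fluorescence means stronger hERG block; nearly all actives have a fitted effect of over 50% in size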
How it was run: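 In hERG-transduced U2OS cells, dye-loaded for 1 hr at room temperature in dark, test compounds incubated 10 min at 37 °C before thallium stimulation. AC50 values derived by Hill modelling of concentration-response.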

[4] = molecular target: Luciferin 4-monooxygenase (Photinus pyralis) (UniProt P08659); experiment: Biochemical firefly luciferase enzyme assay for NPC (AID 624030);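 further: purified P. pyralis luciferase at 10 nM with luciferin and ATP substrate; nearly all actives have a fitted effect of over 70% in size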
How it was run: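 Counter-screen for direct inhibition of the luciferase enzyme by approved-drug library compounds, run at 10 nM enzyme in 50 mM Tris acetate (final). Luminescence was read within 5 min of enzyme-buffer addition and normalized to PTC124 versus DMSO (0%).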

[5] = S16 Schwann cell viability assay (CellTiter-Glo assay) (AID 624031);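 further: cellular ATP luminescence as a viability measure; nearly all actives have a fitted effect of over 70% in size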
How it was run: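 Native S16 rat Schwann cells in DMEM/10% FBS without phenol red were incubated overnight, then exposed to compounds for 24 h at 37 °C/5% CO2. Viability was read as ATP luminescence (CellTiter-Glo), normalized to no-cell wells and DMSO (0%).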

[6] = S16 Schwann cell PMP22 intronic element firefly luciferase assay (AID 624032); further: potency means the concentration at half of the fitted maximal effect; nearly all actives have a fitted effect of over 30% in size
How it was run: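 Rat S16 Schwann cells stably carrying a PMP22 intronic element-driven Fluc reporter were seeded overnight, then exposed to compounds for 24 h at 37 °C. Luminescence was normalized to PTC124 (positive control) and DMSO (0% activity).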

[7] = Cytotoxicity counterscreen for NFkB agonists and antagonists (AID 624476);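 further: cells exposed to compound for 48 hours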
[8] = qHTS Assay for Identification of Small Molecule Agonists for NFkB Signaling Pathway. (AID 624478)
How it was run: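 Compounds were added with 10 pM TNF alpha (EC50 level) to ME-180 NFkB-bla cells in low-serum Opti-MEM and incubated 5 hrs at 37 C. Beta-lactamase FRET read-out used 405 nm excitation and 460 and 530 nm emission.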

[9] = qHTS Assay for Identification of Small Molecule Antagonists for NFkB Signaling Pathway. (AID 624479; calls by dose curve;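 further: pathway stimulated with TNF alpha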)
[10] = NCATS anti-infectives library activity on HEK293 viability as a counter-qHTS vs the C. elegans viability qHTS (AID 1745854)
How it was run: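 Cytotoxicity counter-screen to a worm viability qHTS: CellTiter-Glo luminescence read 10 min after reagent addition. Compounds (final up to 41.7 uM, a 1:5 dilution series) incubated 24 hr at 37C with 1,500 HEK293 cells per well; digitonin control.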

[11] = molecular target: Glutathione peroxidase 1 (Homo sapiens) (UniProt P07203); experiment: Primary qHTS Assay for Inhibitors of Recombinant Selenoprotein Glutathione Peroxidase 1 (GPX1) (AID 1845191); further: nearly all actives have a fitted effect of over 65% in size
How it was run: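 GPX1 10 nM, GR 100 nM, GSH 1 mM, NADPH 0.5 mM, CHP 0.5 mM (final). 30-min cpd preincubation, RT. Ex340/Em450 read t=0, t=15 min.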

[12] = molecular target: Phospholipid hydroperoxide glutathione peroxidase GPX4 (Homo sapiens) (UniProt P36969); experiment: Primary qHTS Assay for Inhibitors of Recombinant Selenoprotein Glutathione Peroxidase 4 (GPX4) (AID 1845192); further: nearly all actives have a fitted effect of over 65% in size
How it was run: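 qHTS, GR-coupled: GPX4 200 nM + cpd 30 min RT → GSH 1 mM, NADPH 0.5 mM, GR 100 nM → CHP 0.5 mM start; fluor 340/450 at t0 and t15 min; no-enzyme wells as control.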

[13] = qHTS drug screen for cell cycle checkpoint inhibitors in PARPi-resistant BRCA-mutant ovarian cancer cell lines. (AID 1963452; calls by dose curve); conditions: PEO1/OlaR viability, CellTiter-Glo luminescence, 96 h, stronger effect = lower value
How it was run: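 PEO1, PEO4 and PEO1/OlaR ovarian cancer cells, 600 per well, exposed 96 h at 37C to a dilution series. Viability read by CellTiter-Glo luminescence, normalized to DMSO and empty wells; activity summarized as Z-AUC.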

[14] = qHTS profiling for inhibitors of Plasmodium falciparum proliferation (AID 504749); further: nearly all actives have a fitted effect of over 60% in size; further: potency means the concentration at half of the fitted maximal effect; conditions: P. falciparum in erythrocytes, SYBR Green DNA, 72 h, at 28.7 µM (top of the series)
How it was run: (§1)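 Quantitative HTS: compounds pinned into medium, infected erythrocytes added (0.3% parasitemia, 2.5% hematocrit), 72 h culture at 37 C under 5% CO2. Saponin/Triton lysis with SYBR Green I, overnight RT, then fluorescence read.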

3D7 = experiment: as above; conditions: P. falciparum in erythrocytes, SYBR Green DNA, 72 h; series mostly up to 28.7 µM
How it was run: as §1

7G8 = experiment: as above; conditions: P. falciparum in erythrocytes, SYBR Green DNA, 72 h; series mostly up to 28.7 µM
How it was run: as §1

AA1029 = experiment: as above; conditions: P. falciparum in erythrocytes, SYBR Green DNA, 72 h; series mostly up to 28.7 µM
How it was run: as §1

AS120 = experiment: as above; conditions: P. falciparum in erythrocytes, SYBR Green DNA, 72 h; series mostly up to 28.7 µM
How it was run: as §1

ATS189 = experiment: as above; conditions: P. falciparum in erythrocytes, SYBR Green DNA, 72 h; series mostly up to 28.7 µM
How it was run: as §1

ATS95 = experiment: as above; conditions: P. falciparum in erythrocytes, SYBR Green DNA, 72 h; series mostly up to 28.7 µM
How it was run: as §1

C2A = experiment: as above; conditions: P. falciparum in erythrocytes, SYBR Green DNA, 72 h; series mostly up to 28.7 µM
How it was run: as §1

CP185 = experiment: as above; conditions: P. falciparum in erythrocytes, SYBR Green DNA, 72 h; series mostly up to 28.7 µM
How it was run: as §1

CP191 = experiment: as above; conditions: P. falciparum in erythrocytes, SYBR Green DNA, 72 h; series mostly up to 28.7 µM
How it was run: as §1

CP192 = experiment: as above; conditions: P. falciparum in erythrocytes, SYBR Green DNA, 72 h; series mostly up to 28.7 µM
How it was run: as §1

CP194 = experiment: as above; conditions: P. falciparum in erythrocytes, SYBR Green DNA, 72 h; series mostly up to 28.7 µM
How it was run: as §1

CP201 = experiment: as above; conditions: P. falciparum in erythrocytes, SYBR Green DNA, 72 h; series mostly up to 28.7 µM
How it was run: as §1

CP211 = experiment: as above; conditions: P. falciparum in erythrocytes, SYBR Green DNA, 72 h; series mostly up to 28.7 µM
How it was run: as §1

CP217 = experiment: as above; conditions: P. falciparum in erythrocytes, SYBR Green DNA, 72 h; series mostly up to 28.7 µM
How it was run: as §1

CP237 = experiment: as above; conditions: P. falciparum in erythrocytes, SYBR Green DNA, 72 h; series mostly up to 28.7 µM
How it was run: as §1

CP238 = experiment: as above; conditions: P. falciparum in erythrocytes, SYBR Green DNA, 72 h; series mostly up to 28.7 µM
How it was run: as §1

CP247 = experiment: as above; conditions: P. falciparum in erythrocytes, SYBR Green DNA, 72 h; series mostly up to 28.7 µM
How it was run: as §1

CP250 = experiment: as above; conditions: P. falciparum in erythrocytes, SYBR Green DNA, 72 h; series mostly up to 28.7 µM
How it was run: as §1

CP252 = experiment: as above; conditions: P. falciparum in erythrocytes, SYBR Green DNA, 72 h; series mostly up to 28.7 µM
How it was run: as §1

Phospholipid hydroperoxide glutathione peroxidase GPX4 (Homo sapiens), sequence (P36969 whole entry, looked up): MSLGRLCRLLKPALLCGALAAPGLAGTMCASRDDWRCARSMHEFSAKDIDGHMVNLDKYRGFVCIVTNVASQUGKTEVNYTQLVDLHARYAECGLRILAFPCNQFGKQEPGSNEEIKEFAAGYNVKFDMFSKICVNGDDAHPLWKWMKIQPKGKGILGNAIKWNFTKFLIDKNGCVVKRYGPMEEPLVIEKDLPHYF
Voltage-gated inwardly rectifying potassium channel KCNH2 (Homo sapiens), sequence (Q12809 whole entry, looked up): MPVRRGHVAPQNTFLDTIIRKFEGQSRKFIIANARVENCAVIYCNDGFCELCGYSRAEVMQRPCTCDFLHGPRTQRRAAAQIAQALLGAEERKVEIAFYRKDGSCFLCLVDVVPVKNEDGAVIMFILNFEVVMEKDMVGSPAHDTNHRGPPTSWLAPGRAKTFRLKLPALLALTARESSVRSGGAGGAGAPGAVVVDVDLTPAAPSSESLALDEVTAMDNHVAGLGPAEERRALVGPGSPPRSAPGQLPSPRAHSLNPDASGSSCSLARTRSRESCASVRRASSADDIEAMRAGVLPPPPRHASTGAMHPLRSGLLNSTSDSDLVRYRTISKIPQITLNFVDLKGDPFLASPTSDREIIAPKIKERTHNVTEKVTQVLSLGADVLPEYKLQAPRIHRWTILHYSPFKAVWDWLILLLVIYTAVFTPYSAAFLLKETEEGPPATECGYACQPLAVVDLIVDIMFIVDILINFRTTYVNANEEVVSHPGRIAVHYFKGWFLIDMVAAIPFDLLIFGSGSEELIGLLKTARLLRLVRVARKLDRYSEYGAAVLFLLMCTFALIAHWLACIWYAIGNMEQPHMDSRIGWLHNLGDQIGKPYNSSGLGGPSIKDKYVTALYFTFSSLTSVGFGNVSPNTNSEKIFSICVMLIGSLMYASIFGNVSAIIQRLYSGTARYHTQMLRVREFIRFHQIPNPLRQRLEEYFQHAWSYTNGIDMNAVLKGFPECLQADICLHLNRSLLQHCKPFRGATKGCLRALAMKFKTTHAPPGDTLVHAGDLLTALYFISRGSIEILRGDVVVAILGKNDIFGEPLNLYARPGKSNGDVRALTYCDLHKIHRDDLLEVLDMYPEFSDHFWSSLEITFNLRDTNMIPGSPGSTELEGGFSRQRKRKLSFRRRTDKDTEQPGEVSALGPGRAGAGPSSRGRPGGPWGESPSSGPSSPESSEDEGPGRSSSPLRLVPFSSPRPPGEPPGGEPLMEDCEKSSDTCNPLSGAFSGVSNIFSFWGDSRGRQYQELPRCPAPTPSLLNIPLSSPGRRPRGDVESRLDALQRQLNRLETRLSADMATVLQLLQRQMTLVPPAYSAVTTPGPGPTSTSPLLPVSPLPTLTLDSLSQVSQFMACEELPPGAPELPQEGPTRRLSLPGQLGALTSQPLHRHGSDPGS
Glutathione peroxidase 1 (Homo sapiens), sequence (P07203 whole entry, looked up): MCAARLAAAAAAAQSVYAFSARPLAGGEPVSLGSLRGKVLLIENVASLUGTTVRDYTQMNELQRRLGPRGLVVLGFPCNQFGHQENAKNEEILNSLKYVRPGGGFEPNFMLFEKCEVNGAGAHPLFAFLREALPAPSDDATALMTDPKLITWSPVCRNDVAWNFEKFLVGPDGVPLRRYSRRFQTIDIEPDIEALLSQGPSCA
Luciferin 4-monooxygenase (Photinus pyralis), sequence (P08659 whole entry, looked up): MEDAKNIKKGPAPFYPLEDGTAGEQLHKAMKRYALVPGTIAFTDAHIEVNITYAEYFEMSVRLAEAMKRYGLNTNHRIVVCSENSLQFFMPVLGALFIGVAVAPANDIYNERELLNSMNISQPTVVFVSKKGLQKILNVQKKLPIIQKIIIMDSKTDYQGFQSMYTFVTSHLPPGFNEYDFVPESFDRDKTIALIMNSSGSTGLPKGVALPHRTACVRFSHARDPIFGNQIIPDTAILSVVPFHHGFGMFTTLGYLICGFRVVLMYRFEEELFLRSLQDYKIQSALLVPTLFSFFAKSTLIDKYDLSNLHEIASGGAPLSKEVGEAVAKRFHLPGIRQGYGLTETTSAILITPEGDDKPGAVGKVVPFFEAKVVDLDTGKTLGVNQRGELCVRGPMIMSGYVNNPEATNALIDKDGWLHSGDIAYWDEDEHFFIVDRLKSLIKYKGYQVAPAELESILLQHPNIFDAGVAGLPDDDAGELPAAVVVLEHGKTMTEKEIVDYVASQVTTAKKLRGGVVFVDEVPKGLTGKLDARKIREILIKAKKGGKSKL

CCC(C)n1ncn(-c2ccc(N3CCN(c4ccc(OCC5COC(Cn6cncn6)(c6ccc(Cl)cc6Cl)O5)cc4)CC3)cc2)c1=O (stereo unspecified)
activity change, negative = inhibition [1]: -2.36% [at 17.2 µM] (inactive) | outcome [2]: inactive | Potency [3]: inactive | Potency [4]: inactive | Potency [5]: inactive | Potency [6]: 3.22 µM (active) | outcome [7]: inactive | outcome [8]: inactive | outcome [9]: inactive | Potency [10]: inactive | Potency [11]: inactive | Potency [12]: inactive | Z-AUC [13]: -0.487 (inactive) | Z-AUC ([13]; measured here: PEO1 parental Z-AUC): 0.019 | Z-AUC ([13]; measured here: PEO4 Z-AUC): -0.0223 | activity, negative = inhibition ([14]; parasite line A): 0.495% (inactive) | activity, negative = inhibition ([14]; parasite line B): -11% (inactive) | Potency (3D7): 3.16 µM (active) | Potency (7G8): 3.55 µM (active) | Potency (AA1029): inactive | Potency (AS120): inactive | Potency (ATS189): inactive | Potency (ATS95): inactive | Potency (C2A): inactive | Potency (CP185): inactive | Potency (CP191): inactive | Potency (CP192): inactive | Potency (CP194): inactive | Potency (CP201): inactive | Potency (CP211): inactive | Potency (CP217): inactive | Potency (CP237): 5.01 µM (active) | Potency (CP238): inactive | Potency (CP247): inactive | Potency (CP250): inactive | Potency (CP252): inactive
